Experimental data published in ChEMBL document CHEMBL3988442, “University of Dundee, Small-Polar-MMV Screening Library” (2021).
Hit rate of the full screen: of about 38,000 compounds, about 1,200 (3.2%) showed an effect of 50% or more. The median lay at about -58%. The sample holds strong results, similar compounds and a random draw of the others, so the mix is not that of the screen.

system: Plasmodium falciparum; experiment: Calibr Malaria Delayed Death Assay SOP; format: functional, organism-based; set-up: scale not given: in the data most compounds retested in dose-response had high values; details: concentration 4.99e-06 (unit not given; other assays of the set use mol/L)

Compound | Percent Effect
O=C(CCNCc1cccc(O)c1)N1CCc2sccc2C1 | 50.25%
Cc1cc(I)c2c(c1)C(=O)C(CN1CCCC1)(CN1CCCC1)CO2 | -91.39%
CC(C)c1cc(-c2cnn(C)c2C2CC2)c(C#N)c(N)n1 | -61.18%
CN1CCCC1CNC(=O)CCCOCc1ccccc1 (stereo unspecified) | -50.92%
Cc1nccn1-c1ccc(C(C)NCCc2ccccn2)cc1 (stereo unspecified) | 9.885%
O=C(C(CNCc1cccc(O)c1)c1ccccc1)N1CCOCC1 (stereo unspecified) | -54.71%
O=S(=O)(NCCCN1CCCC1)c1cc(F)cc(F)c1 | 66.12%
NCC1Cc2cc(-c3cncc(C(=O)N4CCOCC4)n3)cc(Cl)c2O1 (stereo unspecified) | -15.5%
CCSc1nnc(CCNC(=O)OC(C)(C)C)o1 | -74.82%
CC(=O)c1cccc(S(=O)(=O)NCCNC(=O)c2snnc2C)c1 | -10.04%
CO[C@@H]1CCN(Cc2ccc(C)o2)[C@H]1Cc1ccccc1.O=C(O)C(F)(F)F | -53.14%
CC(C)Nc1nc(N2CCCC2)nc2c1CN(S(C)(=O)=O)CC2 | 50.55%
O=C([C@@H]1CCO[C@@H]2CCN(CC3CC3)C[C@H]21)N1CCCCO1 | -73.92%
Cc1csc(CNCC(C)c2nc3ccccc3o2)n1 (stereo unspecified) | -35.1%
O=C(CN1CCOCC1)Nc1ncc(Br)cc1Br | -123.1%
CC(O)CN1CCC(CNCc2cccc(OC(C)C)c2)CC1 (stereo unspecified) | 61.47%
O=C(NC1CCN(CC2CC2)C1)c1ccc(C(=O)c2cc[nH]c2)cc1 (stereo unspecified) | -13.77%
CSCC[C@@H](CO)NC(=O)c1sc(-c2ccc(Cl)cc2)nc1C | -102.9%
COc1ccc(CNCCC(=O)N2CCc3sccc3C2)cc1O | 34.01%
COc1ccc(C)cc1NC(=O)Nc1cnc(N2CCOCC2)nc1 | 6.993%
CCn1cc(CN2CCN(Cc3cc(C)cc(C)c3)C(=O)C2)cc1C#N | 66.78%
CN(C)[C@H]1CCCCN(Cc2cnc(NCc3ccccc3)nc2)C1 | -25.46%

Compound | Percent Effect
Cc1cc(C2CCCN(Cc3nnc(Cc4ccccc4)o3)C2)n[nH]1 (stereo unspecified) | -117.5%
Cn1cc(CN2CC[C@H]3O[C@H](C(=O)NC4CC4)CC[C@H]32)c2ccccc21.O=C(O)C(F)(F)F | 22.79%
CN(C)c1cc(C(=O)NCc2cccnc2-n2cncn2)ccn1 | -24.53%
COc1ccc(CN2C[C@@H](CN(C)C)[C@@H](CO)C2)cc1OC | -68.69%
O=C(Nc1cnccn1)[C@H]1CC[C@@H]2[C@@H](CCN2Cc2ccccn2)O1.O=C(O)C(F)(F)F | -97.13%
CCc1cc(CN(C)C(=O)c2cnc3c(c2)nc(N)n3CC)on1 | -104.3%
CCN1CCn2c(-c3cccc(F)c3)cnc2C12CCN(C(C)=O)CC2.O=C(O)C(F)(F)F | -93.41%
CN(C)[C@@H]1CCN(c2ncc(F)cn2)[C@H]1Cc1cccnc1.O=C(O)C(F)(F)F.O=C(O)C(F)(F)F | -22.18%
CO[C@H]1CNC[C@@H]1NC(=O)c1cc(C)nc2c(C)c(C)ccc12 | -1.359%
CNc1nc2c(s1)C(c1cccc(F)c1F)CC(=O)N2 (stereo unspecified) | -75.94%
CC(=O)N1CCCN(CCn2nc3ccccn3c2=O)CC1 | -130.1%
CCCNC(=O)CCNc1cncc(-n2nc(C)cc2C)n1 | -96.17%
COc1c(CNC2CCc3cc(F)ccc32)c(C)nn1C.Cl (stereo unspecified) | 26.33%
COc1ccc(CC(C)(O)CNC(=O)Cc2cccs2)cc1 (stereo unspecified) | -86.25%
Cc1ccc2c(c1)C1(CCNCC1)CC2OCC1CC1 (stereo unspecified) | 44.42%
CO[C@@H]1CCN(Cc2ccoc2)[C@H]1Cc1ccccc1.O=C(O)C(F)(F)F | 59.96%
COCC(=O)NCC1CCN(Cc2ccsc2)CC1 | -175%
FC(F)Oc1ccccc1CN1CCCC(c2nccn2CC2CC2)C1 (stereo unspecified) | 86.3%
COc1ccc(NC(=O)N(CCO)Cc2ccsc2)cc1 | -36.74%
CN(Cc1ncc(C(C)(C)C)o1)C1CCCN(c2cccnn2)C1 (stereo unspecified) | -55.67%
O=C(NCCc1nccs1)C(c1ccccc1)n1cnnn1 (stereo unspecified) | -126.4%
COc1c(CNCCc2c[nH]c3cc(F)ccc23)c(C)nn1C | 49.69%

Compound | Percent Effect
Cc1cc2ccccc2n1CCC(=O)NCCN(C)S(C)(=O)=O | -87.62%
Cc1noc(C)c1CN1CCN(CCN(C)C)c2ncccc2C1.O=C(O)C(F)(F)F.O=C(O)C(F)(F)F.O=C(O)C(F)(F)F | 19.65%
COCCN1Cc2ccccc2C2(CCN(C(=O)c3ccno3)CC2)C1 | -21.64%
CCN1CC(c2ccccc2)CC2(CCN(Cc3ncc[nH]3)CC2)C1 (stereo unspecified) | 87.85%
Cc1nc(C)n(CC2CCCN2Cc2ncc(-c3ccccc3)o2)n1 (stereo unspecified) | 26.63%
COc1cccc(CN(C)C(=O)CN2CC(n3nc(C)cc3C)C2)c1 | 62.45%
O=C(COc1ccccc1Br)N1CCOc2ccncc21 | -65.13%
Cn1cc(CN2CC[C@H](O)[C@@H]2Cc2ccccc2)cn1.O=C(O)C(F)(F)F | 22.75%
Cc1noc(C2CCC3(CCN(C(=O)c4ccnnc4)CC3)O2)n1 (stereo unspecified) | -55.26%
Cc1ccsc1C(O)CNC(=O)Cc1ccc(F)cc1 (stereo unspecified) | -29.72%
COCCN1C[C@H]2CCC[C@@H](CNc3ncccn3)[C@H]2C1.O=C(O)C(F)(F)F.O=C(O)C(F)(F)F | 19.85%
Cc1ccc(CNc2cc3c(cc2Cl)NC(=O)CO3)cc1C | -53.48%
CC(C)C(=O)NCC(=O)N(C)C1CCCN(C2Cc3ccccc3C2)C1 (stereo unspecified) | -100.1%
Cc1cc(C)n(CC2CN(CC3CCCC3)CCO2)n1 (stereo unspecified) | -35.36%
Cc1ccc(OC2(C(=O)N(C)Cc3ccoc3)CCNCC2)cc1 | 63.87%
Cc1nc2c(c(N(C)Cc3ccccc3-n3cccn3)n1)CCNCC2 | -7.146%
CCc1cc(CNC(=O)N(C2CC2)C(C)c2ccco2)on1 (stereo unspecified) | -36.38%
CN(C)c1ncccc1CNCc1cccc(O)c1 | -22.48%
Cc1nc(C2CCCNC2)cc(N(C)CCc2cn[nH]c2)n1 (stereo unspecified) | -154.6%
CCc1cnc(N)nc1NCCCn1nc(C)nc1C | -48.25%
CCCOc1cc(Cl)c(CN2CCNC(C(=O)NC3CC3)C2)cc1OC (stereo unspecified) | 74.72%
O=C(N1CCN(CCO)CC1)C1(O)Cc2ccccc2C1 | -7.059%
